# Test results: PubChem BioAssay AID588511 (Johns Hopkins Ion Channel Center, 2011)
# The campaign covered roughly 310,000 compounds. About 3,600 (1.2%) were called active.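 The calls were made as follows: active = ratio plate-corrected score three or more library SD toward inhibition, starting fluorescence score within five deviations; inactive = the rest.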 Shown is part of a subset that was picked to be rich in actives.
# Biological target: Anoctamin-1 (Mus musculus) (UniProt Q8BHY3)
# Assay: blockers of mouse ANO1 Ca-activated Cl channel – cell-based, HTS, primary screen (AID 588511);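 as to normalized B-score (activity score, 25-100; higher = stronger inhibition): score derived from kinetic fluorescence span divided by baseline fluorescence per well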
# Settings: HEK293 TMEM16A/YFP iodide influx fluorescence, ionomycin; at 10 µM
# Sequence of Anoctamin-1 (Mus musculus) (Q8BHY3 whole entry, looked up): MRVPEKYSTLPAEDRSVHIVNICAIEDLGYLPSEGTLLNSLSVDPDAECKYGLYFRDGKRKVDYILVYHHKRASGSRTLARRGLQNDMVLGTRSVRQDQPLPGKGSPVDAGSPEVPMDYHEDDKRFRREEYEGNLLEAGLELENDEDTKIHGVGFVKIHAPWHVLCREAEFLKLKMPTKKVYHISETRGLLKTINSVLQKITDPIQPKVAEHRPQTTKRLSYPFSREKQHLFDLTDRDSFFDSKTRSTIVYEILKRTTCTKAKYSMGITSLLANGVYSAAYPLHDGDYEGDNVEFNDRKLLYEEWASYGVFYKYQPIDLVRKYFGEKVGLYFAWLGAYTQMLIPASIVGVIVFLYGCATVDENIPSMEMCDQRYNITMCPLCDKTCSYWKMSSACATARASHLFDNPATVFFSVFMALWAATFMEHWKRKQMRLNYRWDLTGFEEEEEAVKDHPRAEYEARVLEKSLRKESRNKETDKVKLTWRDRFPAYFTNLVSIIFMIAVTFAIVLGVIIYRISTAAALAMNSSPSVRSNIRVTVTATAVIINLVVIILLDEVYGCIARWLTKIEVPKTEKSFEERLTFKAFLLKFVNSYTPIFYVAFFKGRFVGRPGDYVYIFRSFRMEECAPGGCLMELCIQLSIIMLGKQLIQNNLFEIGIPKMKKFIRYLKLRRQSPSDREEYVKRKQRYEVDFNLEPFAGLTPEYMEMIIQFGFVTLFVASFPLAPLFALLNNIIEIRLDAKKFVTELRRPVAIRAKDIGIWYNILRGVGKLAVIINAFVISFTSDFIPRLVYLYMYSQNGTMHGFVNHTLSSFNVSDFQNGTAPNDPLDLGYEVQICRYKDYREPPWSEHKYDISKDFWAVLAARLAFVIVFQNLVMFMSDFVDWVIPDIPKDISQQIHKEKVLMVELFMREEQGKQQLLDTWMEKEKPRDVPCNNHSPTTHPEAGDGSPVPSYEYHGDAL
row,SMILES,"normalized B-score (activity score, 25-100; higher = stronger inhibition)"
1,CC(=O)Nc1cccc(OCC(=O)/C=C2\N(C)c3ccccc3C2(C)C)c1,100 (active)
2,CCc1c(C)sc(NC(=O)c2cccs2)c1C(N)=O,inactive
3,CC1CCN(C(=O)c2ccc(CSc3ccc(Cl)cc3)cc2)CC1,25 (active)
4,CCCNC(=O)c1onc(CSc2ccc(F)cc2)c1C(=O)NC(C)C,inactive
5,Cc1cc2c(cc1C)N(Cc1ccccc1)C1=NCCCN12,inactive
6,Cc1cc(NC(=O)[C@H](C)NC(=O)c2ccco2)ccc1Br,inactive
7,Cc1noc(C)c1COC(=O)c1cc2ccccc2cc1O,25 (active)
8,COc1ccc(/C=C2\SC(=O)N(CCC(=O)NCCCn3ccnc3)C2=O)cc1,inactive
9,C#CCO[C@@H]1C[C@H](n2cnc3c(=O)[nH]c(NC(=O)C(C)C)nc32)O[C@@H]1CO,inactive
10,CN(C)CCOc1ccc(Cl)cc1C(C)(C)C,inactive
11,CCN1CCN(c2cc3nc(C)n(Cc4ccccc4)c(=O)c3cc2NC(=O)c2ccccc2F)CC1,inactive
12,COc1ccc(-n2c(C)cc(C(=O)CSc3nnc(-c4cccs4)o3)c2C)cc1,100 (active)
13,Cc1cc(-c2ccc(C)c(S(=O)(=O)NC(C)Cc3ccco3)c2)on1 (configuration not stated),inactive
14,Cc1cc2cc3c(cc2nc1SCC(=O)Nc1c(C)cccc1C)CCC3,inactive
15,CCOc1ccc(/C=C/C(=O)OCC(=O)c2ccccc2OC)cc1OC,inactive
16,CN(C)c1ccc(-c2nnc(-c3cccnc3)o2)cc1,inactive
17,Cc1ccc(SCC(=O)Nc2ccc3c(c2)OCCO3)cc1,inactive
18,Fc1ccc(CSc2nnc(-c3cc4c(s3)-c3ccccc3CC4)o2)cc1,100 (active)
19,Cc1ccc(N)cc1-n1c(C)ccc1C,100 (active)
20,Cc1c(C)c2c(OCC(=O)NCCCO)cc3c(c2oc1=O)CCC(C)(C)O3,inactive
21,CN1CCC(=O)N([C@H](CO)Cc2ccccc2)CC1,inactive
22,Cc1cccc(C)c1NC(=O)c1ccc(CN2CCc3ccccc3C2)cc1,inactive
23,Cn1nccc1C(=O)NC1CCCc2c1cnn2-c1ccccc1F (configuration not stated),inactive
24,COc1cccc(CNCCc2c[nH]c3ccccc23)c1OCc1ccccc1F,100 (active)
25,O=S(=O)(NC1CC2CCC1C2)c1ccc(Cl)cc1 (configuration not stated),inactive
26,O=C(CCS(=O)(=O)c1ccc2c(c1)NC(=O)CS2)NCc1ccccc1Cl,inactive

row,SMILES,"normalized B-score (activity score, 25-100; higher = stronger inhibition)"
1,C#CCOCCOCCOCCNc1nc(N2CCN(C(=O)CCCCCCCCCCNC(=O)[C@H](CCCCN)n3cc(C)nn3)CC2)nc(N2CCN(C(=O)CCCCCCCCCCNC(=O)[C@H](CO)n3cc(CCCSC)nn3)CC2)n1,100 (active)
2,O=C(NCCCn1ccnc1)C1CCCN(S(=O)(=O)c2cc(Cl)ccc2Cl)C1 (configuration not stated),inactive
3,O=C(c1ccc(CSc2ccccc2)cc1)N1CCCCCC1,inactive
4,CSc1nc2ccc(S(=O)(=O)N3CCc4ccccc43)cc2s1,inactive
5,COC(=O)c1ccc(OC(=O)c2nn(C)cc2Cl)c(OC)c1,inactive
6,Cn1nnnc1NCc1ccc(Cl)c(Cl)c1,inactive
7,COc1ccc(N2C(=O)C(CC(=O)Nc3ccc(F)cc3)N(CCc3cccs3)C2=O)cc1 (configuration not stated),inactive
8,Cc1cnc(C)c(N2CCN(C(=O)C3CCC(=O)N(CCc4cccc(F)c4)C3)CC2)n1 (configuration not stated),inactive
9,N#Cc1c(-c2ccc(F)cc2)nc(-c2ccccc2)[nH]c1=O,inactive
10,Cc1ccc(CNC(=O)C2CCCN2S(=O)(=O)c2ccc3c(c2)C(C)(C)C(=O)N3C)cc1 (configuration not stated),inactive
11,CC(C)NC(=O)NCCCCCCS(C)=O (configuration not stated),inactive
12,CCn1c(=O)c(C(=O)NCc2ccc3c(c2)OCO3)c(O)c2ccccc21,inactive
13,CC(=O)Oc1ccccc1C(=O)Nc1ncc([N+](=O)[O-])s1,100 (active)
14,Oc1cc2c(cc1O)CN(C(=S)NCCc1ccc(Cl)cc1)CCC2,25 (active)
15,N#Cc1nc(COc2ccc(-c3ccccc3)cc2)oc1NCc1cccnc1,100 (active)
16,C#CCOCCOCCOCCNc1nc(N2CCN(C(=O)CCCCCCCCCCNC(=O)[C@H]([C@@H](C)CC)n3cc(CCCCN=C(N)N)nn3)CC2)nc(N2CCN(C(=O)CCCCCCCCCCNC(=O)[C@H](CO)n3cc(CCCSC)nn3)CC2)n1,inactive
17,Cc1ccc(C2(C(F)(F)F)N=C3Sc4cc(C)cc(C)c4N3C(=O)N2)cc1 (configuration not stated),inactive
18,COc1cc(C)c(C(C)C)cc1S(=O)(=O)n1ccnc1,inactive
19,Cc1ccc(N2C(=O)S/C(=C/c3cn(C)c4ccccc34)C2=O)cc1,25 (active)
20,CSCCC(NS(=O)(=O)c1ccc(C)cc1)C(=O)N1CCCC1 (configuration not stated),inactive
21,COc1ccc(C(=O)Nc2cc(C)c(NC(=O)c3ccccc3OC)cn2)cc1,inactive
22,Cc1onc(-c2ccccc2)c1C(=O)NNC(=S)NC(=O)c1ccc(F)cc1,inactive
23,Cc1ccc(-c2noc(CSc3nnc(-c4ccccc4)n3C)n2)cc1,inactive
24,Cc1ccc(OCc2cc(C(=O)N(C)CCc3ccccc3)no2)cc1C,inactive
25,CN(CC(O)COc1ccc(S(=O)(=O)N2CCOCC2)cc1Cl)C1CCCCC1 (configuration not stated),inactive
26,CCCc1nc(SCC(=O)N2CCCC2)c2c(=O)n(C)c(=O)n(C)c2n1,inactive

row,SMILES,"normalized B-score (activity score, 25-100; higher = stronger inhibition)"
1,O=C(CCc1ccccc1)Nc1ncc([N+](=O)[O-])s1,inactive
2,O=C(NCc1cccnc1)c1ccccc1NC(=O)c1c(F)cccc1F,inactive
3,COc1ccc(CCNC(=O)c2nnc(CS(=O)(=O)c3ccccc3)o2)cc1OC,inactive
4,COc1ccc(/C=C2/SC(=O)N(CCCCCC(=O)Nc3ccccc3C(=O)O)C2=S)cc1,100 (active)
5,CCCOc1ccc(Cc2c(O)nc(SC)[nH]c2=O)cc1C,inactive
6,Cc1ccc([C@@H]2CC=C(C(=O)O)[C@H](c3cccc(Cl)c3)N2S(=O)(=O)c2ccc(C)cc2)cc1,inactive
7,O=C(Nc1ccc(NC(=O)c2ccccc2F)cc1)c1ccccc1F,inactive
8,Cc1cc(C)c(S(=O)(=O)c2ccc(F)cc2C)c(=O)[nH]1,inactive
9,CN(C)CCCO/N=C(\c1ccccc1)c1ccncc1,inactive
10,OCCn1c(-c2ccccc2)csc1=Nc1ccccc1,25 (active)
11,O=C(CN1C(=O)C2C3C=CC(C3)C2C1=O)Nc1nc(-c2ccccn2)cs1 (configuration not stated),inactive
12,CC1Cc2ccccc2N1S(=O)(=O)c1c(N)n(C)c(=O)n(C)c1=O (configuration not stated),inactive
13,O=C(NC1CCC(O)CC1)c1ccccc1OCc1ccc(F)cc1 (configuration not stated),inactive
14,O=C1NC(c2ccccc2)=NC1(Nc1ccccn1)C(F)(F)F (configuration not stated),inactive
15,Cc1ccc2nsnc2c1NC(=O)c1ccccc1[N+](=O)[O-],inactive
16,Cc1n[nH]c(=O)n1-c1ccc(Oc2ccccc2)cc1,inactive
17,Nc1nnc2c(C(F)(F)F)nc3ccccc3n12,inactive
18,COc1ccc(Nc2nc(N)nc(CSC(=S)N3CCC(C)CC3)n2)cc1,inactive
19,O=C(N/N=C/c1ccc([N+](=O)[O-])o1)c1cccc(S(=O)(=O)N2CCOCC2)c1,inactive
20,COc1ccc(OC)c(C2C3=C(N=c4s/c(=C\c5cccc(O)c5)c(=O)n42)c2ccccc2CC3)c1 (configuration not stated),inactive
21,CCn1nccc1C(=O)Nc1ccc(Cl)c(Cl)c1,inactive
22,CC(=N\NC(=O)c1cc(Br)ccc1O)/C(=N/O)C(=O)Nc1ccccc1,25 (active)
23,CN(CC(=O)NCCc1ccccc1)S(=O)(=O)c1cnc[nH]1,inactive
24,CN(CC(=O)Nc1cccc(F)c1)CC(=O)Nc1cccc([N+](=O)[O-])c1,inactive
25,COc1ccnc(Oc2ccccc2)c1-c1ncn[nH]1,inactive
26,O=C(NCc1ccc(Cl)cc1)NCc1ccc(Cl)cc1,inactive

row,SMILES,"normalized B-score (activity score, 25-100; higher = stronger inhibition)"
1,Cc1noc(C)c1CSc1nc2cc(S(=O)(=O)N3CCOCC3)ccc2o1,inactive
2,Cc1ccc(CNC(=O)C2CCCN2C(=O)NCc2ccccc2)cc1 (configuration not stated),inactive
3,COc1ccc(CC(=O)Nc2nc(-c3ccc(F)c(F)c3)cs2)cc1OC,25 (active)
4,O=C(Nc1nc2c(F)cc(F)cc2s1)C1COc2ccccc2O1 (configuration not stated),inactive
5,CSc1nsc(NC(=O)Nc2ccccc2)n1,100 (active)
6,O=C(NC(Nc1nc2ccc([N+](=O)[O-])cc2s1)(C(F)(F)F)C(F)(F)F)c1ccccc1,100 (active)
7,COc1cc2sc(C)nc2cc1C,inactive
8,COc1cc(NC(=O)C2=CC(c3ccc(C)cc3)=NS(=O)(=O)N2C)cc(OC)c1OC,inactive
9,Cc1cc(C)cc(NC(=O)Cn2cnc3c(nnn3Cc3ccc(F)cc3)c2=O)c1,inactive
10,O=S(=O)(Nc1ccccc1Br)c1cccs1,inactive
11,COC(=O)c1ccc(COC(=O)c2c(C)nn(Cc3ccccc3Cl)c2Cl)o1,25 (active)
12,CCCCNC(=O)CSc1nc2n[nH]c(C)c2c(=N)n1-c1cccc(Cl)c1C,25 (active)
13,CC1CCCCC1NC(=O)CN1CCC(O)(c2ccc3c(c2)OCO3)CC1 (configuration not stated),inactive
14,CC(C)/C=N/NC(=O)c1cc(Br)ccc1O,inactive
15,S=C(Nc1ccc(Br)cc1Cl)NC1CCN(Cc2ccccc2)CC1,inactive
16,COC(=O)[C@@H]1CC(O)CN1C(=O)C12CC3CC(CC(C3)C1)C2 (some centres not stated),inactive
17,Cc1ccc(CN2CCN(Cc3ccc(OCCO)cc3)CC2CCO)o1 (configuration not stated),inactive
18,CCN1CCN(C(=O)C2CCN(S(=O)(=O)c3cc(Cl)ccc3Cl)CC2)CC1,inactive
19,O=C(NCCN1CCOCC1)c1ccc2c(c1)N(Cc1ccc(Cl)cc1)CCS2,inactive
20,Cc1cc(C=O)c(C)n1-c1ccc(NC2CCCCC2)c([N+](=O)[O-])c1,100 (active)
21,COc1ccc(CNC(=O)C(=O)N2CCC3(CC2)OCCN3S(=O)(=O)c2ccc(C)cc2)cc1,inactive
22,COc1ccc(/C=C(\C#N)c2c[nH]c3ccccc23)cc1,inactive
23,Cc1nc(CNS(=O)(=O)c2cccnc2)cs1,inactive
24,CCCc1ccc(-c2csc(NC(=O)Cc3cccs3)n2)cc1,inactive
